From PubChem BioAssay (NCI)
The panel holds about 83,000 compounds, 20% with a hit somewhere; the sample as a whole holds those more often.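 Step 1: grow cells in 96-well plates. Step 2: add test compound at a single concentration. Step 3: incubate 48 h. Step 4: record percent growth.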 Activity calls are given as the source filed them.

Test system: EKVX NSCLC
Test: NCI-60 one-dose screen, 48 h (100 = growth as untreated, 0 = no growth, -100 = all killed)
Settings: 10 µM unless noted
Method: Growth inhibition of the EKVX human Non-Small Cell Lung tumor cell line is measured as a screen for anti-cancer activity. Cells are grown in 96 well plates and exposed to the test compound for 48 hours. Compounds are tested at a single concentration, which is 10^-5 M for most compounds. The reported endpoint is percent growth (GI% or GIPRCNT), where numbers from 0 - 100% represent growth inhibition, and numbers from -100% - 0 represent cell death. For example, a value of 40 represents 60% growth inhibition. A value of 0 means no net growth occurred over the course of the experiment. A value of -40 indicates 40% of cells at the beginning of the experiment died by the end of the experiment. A value of -100 means all cells are dead at the end of the experiment.
NCI-60 Human Tumor Cell Lines Screen was performed using the standard one-dose NCI protocol, which is described in more detail at https://dtp.cancer.gov/discovery_development/nci-60/default.htm.
Compounds with GIPRCNT values below 10 were considered active. Activity score was based on GIPRCNT using the following formula: […]
Score is 0 for GIPRCNT values of 100 or above, 50 for GIPRCNT values of 0, and 100 for GIPRCNT values of -100.

Row | Compound | growth
1 | Nc1nc(-c2ccc(Cl)cc2)nc2c1sc(=S)n2-c1ccccc1 | 40.7% (inactive)
2 | CN(C)CC(C)(C)C(=O)/C=C/c1ccccc1 | -18.5% [25 µM] (active)
3 | Cc1ccc(-c2nc(N3CCCNCC3)c3oc(-c4ccc(C)cc4)nc3n2)cc1 | 116% (inactive)
4 | O=C(/C=C/c1cccc(Cl)c1)c1ccc(Nc2nc(Nc3ccc(F)cc3)nc(Nc3ccc(Cl)cc3)n2)cc1 | 139% (inactive)
5 | C=C1C(=O)O[C@H]2[C@H]1CC/C(COC(=O)c1cc3ccccc3s1)=C\CC[C@@]1(C)O[C@@H]21 | -81.1% (active)
6 | Nc1ncnc2c1N=C(c1ccc(Br)cc1)CC(c1cccc(Nc3ccnc4cc(C(F)(F)F)ccc34)c1)N2 (stereo not given) | 44.4% (inactive)
7 | Cc1ccc(Nn2c(SCC(=O)Nc3nc(-c4ccccc4)cs3)nc(C)c2C)cc1 | 49.7% (inactive)
8 | N#CSCC1CC(O)(c2ccccc2)CC(c2ccc(F)cc2)O1 (stereo not given) | 34.2% (inactive)
9 | CC(=O)c1c(C)nc(SCC(=O)Nc2cccc(O)c2)n1-c1ccc(Cl)cc1 | 96.4% (inactive)
10 | COc1cccc(/C=C2\COc3ccc(O)c(O)c3C2=O)c1 | 60.2% (inactive)
11 | C=C1C(=O)O[C@H]2[C@H]1CC/C(Cn1cc(-c3ccccc3)nn1)=C\CC[C@@]1(C)O[C@@H]21 | 72.1% (inactive)
12 | C=CCOC(=O)Nc1cccn([C@H](Cc2ccccc2)C(=O)NCCC(C)C)c1=O | 104% (inactive)
13 | O=C(CN1C(=O)S/C(=C\c2ccccc2)C1=O)Nc1ncc(Cc2ccccc2Cl)s1 | 108% (inactive)
14 | CCCc1c(OC(=O)c2ccccc2)nc2[nH]c(=O)sc2c1C | 97.9% (inactive)
15 | O=C(CN1C(=O)S/C(=C\C(Cl)=C\c2ccccc2)C1=O)NCCc1ccc(O)cc1 | 44.4% (inactive)
16 | CC(C)(Sc1cc(C(C)(C)C)c(OC(=O)CCCC(=O)O)c(C(C)(C)C)c1)Sc1cc(C(C)(C)C)c(OC(=O)CCCC(=O)O)c(C(C)(C)C)c1 | 47.2% (inactive)
17 | COc1ccc(CNc2c3ccccc3nc3ccccc23)cc1 | 49.7% (inactive)
18 | CNC(=O)c1[nH]cc(-c2ccc(OC)cc2)c1-c1cc(OC)c2c(c1OC)OCO2 | 96.8% (inactive)
19 | O=C1NC2(Nc3ccccc31)C(=O)Nc1c(Cl)cc(Cl)cc12 (stereo not given) | 98.8% (inactive)
20 | O=C1/C(=C/c2cccc(F)c2)CN(C(=O)C(Cl)Cl)C/C1=C\c1cccc(F)c1 | -7.73% (active)

Row | Compound | growth
21 | COC1=CC(c2ccc[nH]2)=N/C1=C\c1[nH]c(C)c(CC(=O)NCc2ccccc2)c1C | 21.1% (inactive)
22 | CCOc1ccc(NC(=O)CSc2oc(-c3ccccc3)nc2S(=O)(=O)c2ccc(C)cc2)cc1 | 75.1% (inactive)
23 | COC(=O)c1c2c(c(C)[n+]([O-])c1C)C(=O)C(NCc1cccc(OC)c1)=CC2=O | 57.2% (inactive)
24 | CC(C)=CCCC(C)c1ccc(C)c2c1OCN(CCCCCO)C2 (stereo not given) | 102% (inactive)
25 | COc1ccc(C2=C(Br)C(=O)c3nc(C)ccc3C2=O)cc1 | 94.4% (inactive)
26 | Cc1ccc(C)n1-c1ccccc1-n1c(C)ccc1C | 92.5% (inactive)
27 | Cc1ccc(CNc2ccc3nc(CCC4CCCCC4)[nH]c3c2)cc1 | 53.4% (inactive)
28 | CC(=O)Oc1ccc(/C(=C(\C)c2ccc(Cl)cc2)c2ccc(OCCN3CCCCC3)cc2)cc1 | 62.7% (inactive)
29 | COc1ccccc1NC(=O)N=Nc1c(O)[nH]c2ccccc12 | 83.9% (inactive)
30 | C#CCOc1cccc(Nc2ncnc3cc(NC(=O)C=C)ccc23)c1 | 32.5% (inactive)
31 | COc1cc2c(cc1OCCCN1CCN(CCCOc3cc4c(cc3OC)C(=O)N3CCC[C@H]3C=N4)CC1)C=CC(C)(C)O2 | -100% (active)
32 | NS(=O)(=O)c1ccc(N=Nc2c(O)n(Cc3ccccc3)c3ccc(Cl)cc23)cc1 | 91.2% (inactive)
33 | CC(C)c1ccc(C(=O)Nc2sc3c(c2C(N)=O)CCC(=O)C3)cc1 | 16.1% (inactive)
34 | COc1ccc2cc1Oc1ccc(cc1)C[C@H]1c3c(cc4c(c3Oc3cc5c(cc3OC)CCN(C)[C@@H]5C2)OCO4)CCN1C | 75.1% (inactive)
35 | CC1=C([Se]CC(OC(=O)CC[Se]c2ccccc2)C(=O)NC(C)(C)C)C(=O)c2ccccc2C1=O (stereo not given) | -65.4% (active)
36 | Cn1cc(-c2csc(-c3cn(C(=O)OC(C)(C)C)c4ccc(Br)cc34)n2)c2ccnc(Cl)c21 | 87.7% (inactive)
37 | COc1cc(-c2csc(NC(=O)c3ccc(N4CCOCC4)c(C(F)(F)F)c3)n2)cc(OC)c1OC | 33.7% (inactive)
38 | Cn1c(I)c(C#CCO[Si](C)(C)C(C)(C)C)c(=O)[nH]c1=O | 105% (inactive)
39 | CN1C(=O)/C(=C\c2nc([P+](c3ccccc3)(c3ccccc3)c3ccccc3)c(N3CCOCC3)o2)SC1=S | 92.3% (inactive)
40 | Cc1cc(N2CCN(CC(=O)Nc3ccc4c(ccn4C)c3)CC2)nc(N2CCCCCC2)n1 | 86.2% (inactive)
